GPR151 ag – activators of human GPR151, primary screen, cell-based, PathHunter beta-arrestin, luminescence; PathHunter beta-arrestin GPR151 cells; G-protein coupled receptor 151 (Homo sapiens), Q8TDV0; AID 1508602, 2020; hit rate 1% among 650,000; activation, % at 11.2 µM; in the data active = activation above about 4.9%
MITF primary – MITF inhibitors, primary screen, biochemical, AlphaScreen, human; Microphthalmia-associated transcription factor (Homo sapiens), O75030; AlphaScreen MITF homodimerization, bead proximity signal; inhibition, % at 2.6 µM; hit rate 0.91% among 650,000; in the data active = inhibition above about 50%
Target sequence (O75030 whole entry, looked up): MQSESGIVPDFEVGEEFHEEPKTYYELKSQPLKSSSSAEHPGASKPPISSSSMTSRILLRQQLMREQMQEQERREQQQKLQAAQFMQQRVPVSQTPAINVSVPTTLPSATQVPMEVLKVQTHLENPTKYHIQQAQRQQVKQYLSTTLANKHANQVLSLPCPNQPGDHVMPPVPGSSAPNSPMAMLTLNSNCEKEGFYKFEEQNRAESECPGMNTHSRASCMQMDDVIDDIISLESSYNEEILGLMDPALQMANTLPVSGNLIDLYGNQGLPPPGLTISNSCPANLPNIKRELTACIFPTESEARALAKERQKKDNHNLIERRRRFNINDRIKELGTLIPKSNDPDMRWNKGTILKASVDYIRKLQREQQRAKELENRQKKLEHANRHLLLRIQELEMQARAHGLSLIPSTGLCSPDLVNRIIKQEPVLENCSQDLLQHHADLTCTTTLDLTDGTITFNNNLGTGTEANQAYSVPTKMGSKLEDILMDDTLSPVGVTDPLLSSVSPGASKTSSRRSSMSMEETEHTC
FBW7 act – FBW7 E3 ligase activators, primary screen, biochemical, AlphaScreen, human. AlphaScreen FBW7–phospho-cyclin E peptide binding, activator screen. AID 1259310, 2017. hit rate 0.13% among 650,000. normalized activity (activation), % at 26.1 µM. F-box/WD repeat-containing protein 7 (Homo sapiens), Q969H0; in the data active = normalized activity above about 1.9%;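 also: purified mutant Fbw7 with reduced substrate affinity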
TEAD-YAP block – TEAD-YAP interaction inhibition, primary screen, TEAD-YAP interaction inhibitor project, luminescence, HEK-TIYL cells | TEAD-Gal4/YAP UAS-luciferase luminescence | AID 1259422, 2018 | hit rate 1.4% among 640,000 | inhibition, % at 9.12 µM; in the data active = inhibition above about 32%
Each line names hits and unclear results; the compound was inactive in the other large screens. Sampled rows, rich in hits. Any-hit rate of the full collection: about 3.5%.

COc1ccccc1N1C(=O)c2ccccc2NC1c1ccc2c(c1)OCO2 (stereo not given)	none
CCOC(=O)c1ccc(OCC2c3cc(OC)c(OC)cc3CCN2C(=O)/C=C/c2ccc(OC)c(OC)c2)cc1 (stereo not given)	none
O=C(c1cc(Sc2ccc(Cl)cc2)nc2ccccc12)N1CCOCC1	none
CC(C)CS(=O)(=O)C1=NSC2=NC(=O)/C(=C\c3ccc([N+](=O)[O-])o3)C(=N)N21	MITF primary 65.5
CCCCNC(=O)CSc1nc2n[nH]c(C)c2c(=N)n1-c1cccc(C)c1	none
O=C(Nc1ccc(Sc2nc3ccccc3s2)c(Cl)c1)c1cc([N+](=O)[O-])ccc1Cl	TEAD-YAP block 32
CC(C)CC(=O)N1CCN(C(=O)c2cccs2)CC1	none
Nc1nc2c(s1)CCc1c-2cnn1-c1ccccc1	TEAD-YAP block 45
COc1ccc(OCC(=O)Nc2cc(-c3nc4cc(C(C)C)ccc4o3)ccc2Cl)cc1	TEAD-YAP block 70.0
Cc1cc(C)c(S(=O)(=O)Nc2ccc(Br)cc2)cc1S(=O)(=O)Nc1ccc(Br)cc1	none
CS(=O)(=O)N(CC(=O)Nc1cc(Cl)cc(Cl)c1)c1ccc(Cl)cc1	none
COc1cccc(NC(=O)c2cc(C(C)C)n(-c3nc4ccccc4s3)n2)c1	TEAD-YAP block 48
CC1(C)O[C@H]2[C@@H](O1)[C@@H](C(=O)Oc1ccc(Cl)cc1)O[C@@H]1OC(C)(C)O[C@@H]12	none
Cc1ccc(NC(=O)c2c(NC(=O)c3ccc(Br)cc3)sc3c2CCCC3)c(C)c1	FBW7 act 2.1
C[C@@H](O)[C@@H]1NC(=O)[C@H]2CN(C(=O)OCc3ccccc3)CCN2C1=O	none
CC(=O)Nc1ccc(Nc2nc(-c3ccccc3)nc3c2ncn3-c2ccccc2)cc1	none
CC(=O)NC(=S)NNC(=O)c1ccccc1OCc1ccccc1	TEAD-YAP block 63
CN(Cc1c(F)cccc1Cl)C(=O)CCl	TEAD-YAP block 42
O=C(Nc1cc(Cl)ccc1Cl)c1cc(Cl)cc(Cl)c1O	TEAD-YAP block 56.8
CCCNc1nc(NCCCN2CCCC2=O)nc2c1ncn2-c1ccccc1	TEAD-YAP block 42
CN(Cc1c(F)cccc1Cl)C(=O)CSc1nnc(N)s1	none
CC(=O)N1c2ccccc2NC2=C(C(=O)CCC2)C1c1cccc(Br)c1 (stereo not given)	TEAD-YAP block 37
COc1ccc(C2NC(=O)c3[nH]nc(-c4ccc(C)cc4)c32)c(OC)c1 (stereo not given)	TEAD-YAP block 44
O=C1CC(c2ccc3c(c2)OCO3)c2ccc3ccccc3c2N1 (stereo not given)	none
COc1cccc(/C=N/NC(=O)c2cc(-c3cccc([N+](=O)[O-])c3)n[nH]2)c1O	TEAD-YAP block 71.9
CC(C)(C)c1ccc(-c2nc3ccccc3c(=O)n2NC(=O)c2cccnc2)cc1	TEAD-YAP block 83
COc1ccc2c(c1)COC1(CCN(C(=O)CCC(=O)O)CC1)O2	none
Cc1nc(N)sc1-c1csc(Nc2cccc(C(F)(F)F)c2)n1	MITF primary 52
CC1C(=O)NN=C1C(=O)N/N=C\c1cccnc1 (stereo not given)	TEAD-YAP block 35.2
O=c1/c(=C\c2ccc(O)cc2)sc2nc3ccccc3n12	FBW7 act 2.0, TEAD-YAP block 73
COc1ccc2nc3oc(C(=O)NCc4ccc(C)o4)cc3cc2c1	none
CC(=O)Nc1ccc(OCCOCCOc2ccc(NC(C)=O)cc2)cc1	none
COc1cc(C2C(C#N)=C(N)Oc3ccc4ccccc4c32)cc(OC)c1OC (stereo not given)	TEAD-YAP block 48
C/C(=N\NC(N)=S)c1ccc(Cl)cc1Cl	TEAD-YAP block 34
CCn1cc(CN2CCN3C(=O)[C@@H]4CSCN4C(=O)[C@H]3C2)c(C)n1	none
O=Cc1ccc(OCC(=O)Nc2ccc(F)cc2)c(Br)c1	none
Cc1nc2c(C(=O)N3CCCC3)c[nH]n2c(=O)c1Cc1ccc(Cl)cc1	FBW7 act 1.9
c1ccc(Nc2ncnc3nc(Nc4ccc(N5CCOCC5)cc4)[nH]c23)cc1	none
COc1ccc(C2=NN(C(=O)c3cc(OC)c(OC)c(OC)c3)C(c3ccc(F)cc3)C2)cc1OC (stereo not given)	TEAD-YAP block 50
C=CCNCCCOc1ccc(C(C)C)c(C)c1	TEAD-YAP block 42
CC(C)C(=O)Nc1cc(-c2nc3cc(C(C)C)ccc3o2)ccc1Cl	TEAD-YAP block 45
Cc1ccc(SCCNC(=O)CCl)cc1	TEAD-YAP block 43
Cc1ccc(OCc2nn3c(-c4ccc(F)cc4)nnc3s2)cc1	none
CCCN(CCC)S(=O)(=O)c1cc(OC)c(Br)cc1OC	none
O=S(=O)(c1ccc(-n2cnnn2)cc1)N1CCN(Cc2ccccc2)CC1	none
COc1ccccc1C1=NOC(C(=O)NCCCn2ccnc2)C1 (stereo not given)	none
O=C1/C(=C\c2ccc(O)c(O)c2)Oc2c1ccc(O[C@@H]1O[C@H](CO)[C@@H](O)[C@H](O)[C@H]1O)c2O	none
Cc1cc2nc3ccc(N(C)C)cc3nc2cc1N	MITF primary 58, TEAD-YAP block 32
O=C(Nc1ccc(S(=O)(=O)N2CCC(c3nc4ccccc4[nH]3)CC2)cc1)C1CCCCC1	none
NC(=S)N1N=CCC1(O)C(F)(F)F (stereo not given)	TEAD-YAP block 53
O=C1ON=C(c2ccccc2)/C1=C\c1ccc(O)cc1	MITF primary 59.0
COc1ccc2c(c1)c1nc(N(C)C)nc3c1n2CCN3C	TEAD-YAP block 88
COc1ccc(C(=O)CC(=O)c2ccccc2O)cc1	none
COc1cc(/C=N/NC(=O)c2c(C)nc3ccc(Cl)cn23)cc(OC)c1OC	FBW7 act 16
Cc1ccc(N2C(=O)c3cccc(N)c3C2=O)c(C)c1	TEAD-YAP block 33
COc1cc(-c2c3cc(O)c(=O)cc-3oc3cc(O)c(O)cc23)ccc1C	MITF primary 106.2
O=C(c1ccc(-c2nnc(-c3ccccc3)o2)cc1)N1CCCCC1	TEAD-YAP block 51
Clc1ccccc1OCc1nc(-c2ccccn2)no1	none
NC(=O)c1nn(-c2ccccc2)nc1/C=C\C(=O)O	none
O=C(c1ccc([N+](=O)[O-])cc1Cl)N1CCCCC1	none
Cc1ccc(-n2cc(C(=O)Nc3nc4c(C)cccc4s3)c3ccccc3c2=O)cc1C	none
CCCCC(=O)OCCN1C(=O)c2cccc3c(N4CCOCC4)ccc(c23)C1=O	FBW7 act 3.4
COc1cc(C(=O)N2N=C(c3ccccc3)CC2c2ccccc2)cc(OC)c1OC (stereo not given)	TEAD-YAP block 53
COc1ccc2oc(-c3cccs3)cc(=O)c2c1	TEAD-YAP block 43
COc1ccc(C2(NC(C)=O)CCN(Cc3ccnc(N4CCCC4)n3)CC2)cc1	none
Cc1ccc2c(c1)C1C=CCC1C(C(=O)O)N2 (stereo not given)	MITF primary 70
Nc1ccc(O)c2c1C(=O)c1c(cccc1[N+](=O)[O-])C2=O	MITF primary 88
COc1ccc(-c2cc(CC(=O)NCc3ccc(Cl)cc3)no2)cc1OC	TEAD-YAP block 47

Screens: PubChem, The Scripps Research Institute Molecular Screening Center
